Z-score and composite z-score data for 5 molecules are collected here from PubChem BioAssay.

The source made the active and inactive calls.

Assay [1] in a line: E. coli DRC41 culture turbidity changes, primary screen, E. coli filamentation inducer project, strain DRC41, OD650, 48 h (AID 1152).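 Further: E. coli MC1000 strain DRC41 lacking acrAB efflux pump and sulA.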 The following applies: E. coli DRC41 (acrAB sulA), higher = more signal, called active from +8 up or from −8 down.
A short description of assay [2]: small-molecule binders of probe aLefty1, primary screen, biochemical, small-molecule microarray, 635/667 nm fluorescence (AID 1153).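 Further: score merges spot fluorescence with signal-to-noise ratio from the scanned slide images.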 The following applies: higher = more signal.
Assay [3] is described as follows: PSAC antagonists in infected red cells, primary screen, cell-based, P. falciparum Indochina, OD700, 1 h (AID 1154). The following applies: P. falciparum Indochina infected RBC osmotic lysis, higher = more signal, called active from +8 up or from −8 down.
The nature of assay [4]: PSAC antagonists in infected red cells, primary screen, cell-based, P. falciparum Indochina, OD700, 2 h (AID 1155).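 Further: lysis reports solute entry through the parasite surface anion channel PSAC; channel blockers reduce lysis of infected cells.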 The following applies: P. falciparum Indochina infected erythrocytes, osmotic lysis OD700; higher = more signal, called active from +8 up or from −8 down.
Assay [5] can be described thus: osmotic lysis modulators in infected erythrocytes, primary screen, PSAC antagonist project, cell-based, P. falciparum Indochina, OD700, 3 h (AID 1156). The following applies: higher = more signal, called active from +8 up or from −8 down.
Assay [6] is described as follows: PSAC antagonists in infected red cells, primary screen, cell-based, P. falciparum Indochina, OD700, 18 h (AID 1157). The following applies: P. falciparum Indochina infected erythrocytes, osmotic lysis OD700, 18 h; higher = more signal, called active from +8 up or from −8 down.
Assay [7] can be described thus: modulators of S6 phosphorylation in cells, primary screen, cell-based, A549, cytoblot, luminescence, serum-stimulated (AID 1158).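 Further: serum-stimulated A549 lung adenocarcinoma cells; signal is phosphorylated S6 detected by cytoblot immunostaining with HRP secondary.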 The following applies: A549 phospho-S6 cytoblot, 5 h, higher = more signal.
Assay [8] concerns the target NADPH oxidase 2 (Homo sapiens) (UniProt P04839). Put plainly: NOX2-dependent H2O2 signal modulators, primary screen, NOX inhibitor project, cell-based, HEK293-NOX2, PMA-stimulated, Amplex Red fluorescence (AID 1159). Further: test concentration not given here. The following applies: 45 min, higher = more signal, called active from +8 up or from −8 down.
The target of assay [9] is NADPH oxidase 4 (Homo sapiens) (UniProt Q9NPH5). Put plainly: NOX4-dependent H2O2 signal modulators, primary screen, NOX inhibitor project, cell-based, HEK293-NOX4, tetracycline-induced, Amplex Red fluorescence (AID 1160). The following applies: 45 min, higher = more signal, called active from +8 up or from −8 down.
NADPH oxidase 4 (Homo sapiens), sequence (Q9NPH5 whole entry, looked up): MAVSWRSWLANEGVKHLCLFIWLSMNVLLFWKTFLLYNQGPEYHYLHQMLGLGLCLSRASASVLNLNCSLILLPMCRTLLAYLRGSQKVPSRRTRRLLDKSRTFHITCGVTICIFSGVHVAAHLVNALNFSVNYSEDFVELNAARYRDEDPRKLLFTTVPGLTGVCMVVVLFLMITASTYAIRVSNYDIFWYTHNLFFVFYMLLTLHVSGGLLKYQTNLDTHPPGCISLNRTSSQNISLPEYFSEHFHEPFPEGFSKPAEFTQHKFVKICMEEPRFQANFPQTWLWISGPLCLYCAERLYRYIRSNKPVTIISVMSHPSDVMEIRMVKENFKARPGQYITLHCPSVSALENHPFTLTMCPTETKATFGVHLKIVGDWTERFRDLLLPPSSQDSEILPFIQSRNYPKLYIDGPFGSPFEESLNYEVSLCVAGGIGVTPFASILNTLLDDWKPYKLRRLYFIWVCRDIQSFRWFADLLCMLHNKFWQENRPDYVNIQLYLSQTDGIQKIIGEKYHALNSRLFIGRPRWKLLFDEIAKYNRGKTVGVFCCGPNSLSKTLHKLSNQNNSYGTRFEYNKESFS
The target of assay [10] is NADPH oxidase 5 (Homo sapiens) (UniProt Q96PH1). Put plainly: NOX5-dependent H2O2 signal modulators, primary screen, NOX inhibitor project, cell-based, HEK293-NOX5, Amplex Red fluorescence (AID 1161). The following applies: HEK293-NOX5, ionomycin, 45 min, higher = more signal.
NADPH oxidase 5 (Homo sapiens), sequence (Q96PH1 whole entry, looked up): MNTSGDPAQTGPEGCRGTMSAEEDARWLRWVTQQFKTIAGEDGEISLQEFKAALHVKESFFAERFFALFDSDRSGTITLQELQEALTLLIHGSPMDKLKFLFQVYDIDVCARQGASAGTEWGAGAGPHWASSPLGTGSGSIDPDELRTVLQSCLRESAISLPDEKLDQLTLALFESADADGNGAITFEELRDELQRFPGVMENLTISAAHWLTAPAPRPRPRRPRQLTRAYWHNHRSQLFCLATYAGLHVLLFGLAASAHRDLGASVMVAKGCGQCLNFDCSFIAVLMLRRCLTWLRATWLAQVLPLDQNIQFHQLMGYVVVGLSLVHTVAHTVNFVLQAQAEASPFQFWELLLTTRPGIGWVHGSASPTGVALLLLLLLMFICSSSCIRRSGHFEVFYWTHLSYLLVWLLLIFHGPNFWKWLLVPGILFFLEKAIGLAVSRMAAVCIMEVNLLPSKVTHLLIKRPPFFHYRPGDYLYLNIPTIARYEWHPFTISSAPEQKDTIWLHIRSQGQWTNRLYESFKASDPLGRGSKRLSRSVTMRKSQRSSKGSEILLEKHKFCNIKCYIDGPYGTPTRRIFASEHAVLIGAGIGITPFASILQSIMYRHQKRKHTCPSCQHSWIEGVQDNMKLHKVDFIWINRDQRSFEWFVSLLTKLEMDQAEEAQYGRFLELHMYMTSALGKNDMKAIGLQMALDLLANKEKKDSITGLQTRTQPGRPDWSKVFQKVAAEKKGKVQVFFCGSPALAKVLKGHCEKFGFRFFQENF
Assay [11] is described as follows: A549 cell viability effects, profiling panel, calcein-AM fluorescence, 48 h, basal (AID 1162). Further: test concentration not given here. The following applies: higher = more signal.
The nature of assay [12]: adipocyte viability effects, profiling panel, cell-based, 3T3-L1 adipocytes, calcein-AM fluorescence, 48 h, basal (AID 1163). Further: test concentration not given here. The following applies: 3T3-L1 adipocytes viability, higher = more signal.
Assay [13] can be described thus: HepG2 cell viability effects, profiling panel, calcein-AM fluorescence, 48 h, basal (AID 1164). Further: test concentration not given here. The following applies: higher = more signal.
Assay [14] is described as follows: MM1S cell viability effects, profiling panel, calcein-AM fluorescence, 48 h, basal (AID 1165).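 Further: viability of MM1S multiple myeloma cells under basal unstimulated conditions; test concentration not given here.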 The following applies: higher = more signal.
Assay [15] in a line: basal RPMI8226 viability, no added stimulus, profiling panel, cell-based, calcein-AM fluorescence, 48 h, PK04 Diversity Set (AID 1166).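 Further: cells grown under basal conditions without added stimulus; test concentration not given here.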 The following applies: RPMI8226 myeloma viability, higher = more signal.
Assay [16] in a line: basal HepG2 mitochondrial membrane potential changes, profiling panel, cell-based, JC-1 fluorescence, 24 h, 100 nL compound (AID 1167). Further: test concentration not given here. The following applies: higher = more signal.
Assay [17] is described as follows: basal 3T3-L1 adipocyte mitochondrial potential changes, profiling panel, cell-based, JC-1 fluorescence, 3T3-L1 adipocytes, 24 h, 100 nL compound (AID 1168). Further: test concentration not given here. The following applies: JC-1 mitochondrial fluorescence, higher = more signal, called active from +8 up or from −8 down.
Assay [18] can be described thus: basal RPMI8226 mitochondrial membrane potential changes, profiling panel, cell-based, JC-1 fluorescence, 24 h, 100 nL compound (AID 1169). Further: test concentration not given here. The following applies: RPMI8226 myeloma, JC-1 mitochondrial potential fluorescence, higher = more signal.
Assay [19] in a line: basal MM1S mitochondrial membrane potential changes, profiling panel, cell-based, JC-1 fluorescence, 24 h, 100 nL compound (AID 1170). Further: test concentration not given here. The following applies: higher = more signal.
Assay [20] can be described thus: A549 lung cancer cell viability effects, profiling panel, resazurin fluorescence, 24 h, PK04 Diversity Set (AID 1171). Further: test concentration not given here. The following applies: higher = more signal, called active from +8 up or from −8 down. For orientation: Alamar Blue is a resazurin reagent that responds to reducing activity.

NADPH oxidase 2 (Homo sapiens), sequence (P04839 whole entry, looked up): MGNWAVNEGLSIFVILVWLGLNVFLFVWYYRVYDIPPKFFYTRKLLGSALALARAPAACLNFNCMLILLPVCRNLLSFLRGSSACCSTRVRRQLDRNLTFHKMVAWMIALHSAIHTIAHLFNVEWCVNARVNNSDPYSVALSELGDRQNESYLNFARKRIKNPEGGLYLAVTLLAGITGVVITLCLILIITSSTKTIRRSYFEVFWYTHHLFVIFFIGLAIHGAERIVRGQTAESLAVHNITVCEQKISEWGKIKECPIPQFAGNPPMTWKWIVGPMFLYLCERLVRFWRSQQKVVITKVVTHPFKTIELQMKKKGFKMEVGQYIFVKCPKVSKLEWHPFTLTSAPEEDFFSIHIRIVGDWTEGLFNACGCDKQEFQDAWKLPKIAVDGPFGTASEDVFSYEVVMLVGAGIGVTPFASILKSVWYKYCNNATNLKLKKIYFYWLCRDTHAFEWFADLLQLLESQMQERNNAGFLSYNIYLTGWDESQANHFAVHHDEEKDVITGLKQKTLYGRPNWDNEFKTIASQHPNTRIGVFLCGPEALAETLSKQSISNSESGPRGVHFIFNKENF

On to `C=CC(CO)NC(=O)OCC1c2ccccc2-c2ccccc21` (stereo not given), for which the z-score in [1] was -0.878 (inactive); in assay [3] it was -0.0039 (inactive); in assay [4], -0.124 (inactive); in assay [5], -1.03 (inactive); in assay [6], 0.182 (inactive); in assay [7], 0.078. Besides, the z-score was -0.385 (inactive) in assay [8]; 0.0866 (inactive) in assay [9]; 0.23 in assay [10]; -0.454 in assay [11]; 0.351 in [12]; -0.479 in [13]. Further, the z-score was -1.07 in [14]; 0.0644 in assay [15]; -0.692 in [16]; 0.386 (inactive) in assay [17]; 0.534 in [18]; 0.128 in assay [19]. In assay [20], the z-score was -0.62 (inactive). Further, the composite z-score in assay [2] is -0.188.
As for `COCCOC(=O)N1C(=O)[C@@]2(c3cc(C#CC4=CCCCC4)ccc31)[C@H](C(=O)N1CCN(c3ncccn3)CC1)[C@H]1C(=O)O[C@H](c3ccccc3)[C@H](c3ccccc3)N1[C@@H]2c1ccccc1OCCO`, the z-score is 2.23 (inactive) in [1]; 1.65 (inactive) in assay [3]; 0.256 (inactive) in assay [4]; -0.634 (inactive) in [5]; -0.227 (inactive) in [6]; 2.05 in [7]. In addition, the z-score in assay [8] was -0.241 (inactive); in assay [9] it was -2.24 (inactive); in assay [10] it was -3.12; in assay [11], -0.793; in assay [12] it was 1.36; in [13] it was -0.435. Moreover, the z-score in assay [14] was -1.24; in [15] it was -1.88; in [16], -0.0311; in assay [17], 10.6 (active); in assay [18], -0.645; in assay [19] it was -1.47. In addition, the z-score in [20] is 0.738 (inactive). The molecule further returned a composite z-score in assay [2] of 0.297.
For the molecule `C[C@H]1NC(=O)C([C@@H](C)OCc2ccccc2)NC(=O)[C@@]23C(=O)N[C@@H](Cc4ccccc4)C2[C@H](C)[C@@]2(C)O[C@H]2C3/C=C/C/C=C\CNC1=O` (stereo not given in full), the z-score is -0.009 (inactive) in [1]; 1.88 (inactive) in [3]; 0.58 (inactive) in [4]; 0.761 (inactive) in assay [5]; 0.427 (inactive) in [6]; -0.104 in assay [7]. The z-score was -0.118 (inactive) in assay [8]; -1.16 (inactive) in [9]; -0.16 in assay [10]; 0.462 in [11]; 1.44 in assay [12]; 0.14 in assay [13]. Further, the z-score in assay [14] is -0.0497; in assay [15] it was -0.23; in assay [16], 0.817; in [17], 0.346 (inactive); in assay [18], 0.0911; in [19], 0.607. The z-score in assay [20] was -0.214 (inactive). In addition, the composite z-score in assay [2] is -0.0501.
For `Cc1ccc(S[C@]2(C(=O)NCCCN(C)C)CC(=O)N(Cc3ccccc3Cl)[C@@H]2c2ccc(CO)cc2I)cc1`, the z-score was 1.02 (inactive) in assay [1]; 4.18 (inactive) in assay [3]; 0.987 (inactive) in [4]; 0.524 (inactive) in [5]; 0.498 (inactive) in assay [6]; -0.344 in assay [7]. Also, the z-score is 0.255 (inactive) in assay [8]; -1.15 (inactive) in assay [9]; 1.78 in assay [10]; 0.171 in assay [11]; 0.908 in [12]; -0.696 in assay [13]. In addition, the z-score in assay [14] was -2.41; in assay [15] it was -3.15; in [16], 1.25; in assay [17], 0.722 (inactive); in assay [18], -0.351; in assay [19] it was -0.984. In assay [20], the z-score is 0.515 (inactive). The molecule also showed a composite z-score in assay [2] of -0.0573.
With `[N-]=[N+]=NCc1ccccc1C[C@]1(C(=O)NCc2ccccc2)N=C(c2ccc(OCCCO)cc2)O[C@H]1c1ccccc1CN=[N+]=[N-]`, the z-score in assay [1] was 1.76 (inactive); in assay [3] it was 18.7 (active); in [4] it was 5.01 (inactive); in assay [5], 2.53 (inactive); in assay [6] it was 0.936 (inactive); in assay [7] it was 2.34. Besides, the z-score is -1.09 (inactive) in assay [8]; 0.145 (inactive) in assay [9]; 0.094 in assay [10]; -1.42 in [11]; 2.15 in assay [12]; -0.955 in [13]. The z-score in assay [14] was -1.23; in assay [15], -1.69; in [16], 0.247; in assay [17] it was -0.158 (inactive); in assay [18], -0.899; in assay [19] it was -0.214. Further, the z-score in assay [20] was -1.09 (inactive). For the same molecule, in [2], the composite z-score was 1.09.
